Source: PubChem BioAssay AID1159606 (Sanford-Burnham Center for Chemical Genomics, 2016)
Where “and” joins values, the source holds several entries; their conditions need not be identical. Equal values may be shown once. Out of some 360,000 compounds screened, about 7,300 (2%) were called active. Rule as the data show it: active = inhibition above about 50%; inactive = the rest. The entries come from a sample that favours actives as a whole.

experiment: blockers of TWEAK-induced Fn14 reporter activity – luciferase reporter cells, uHTS, primary screen (AID 1159606); details: TWEAK-stimulated Fn14 reporter cells, luciferase luminescence, 8 h; at 10 µM; stronger effect = higher value

Row | SMILES | inhibition
1 | CC1(C)SC2C(NC(=O)COc3ccccc3)C(=O)N2C1C(=O)O (centres undefined) | 1.61% (inactive) and -29.2% (inactive)
2 | Cc1cc(C)cc(NC(=S)NCCc2c[nH]c3ccccc23)c1 | 7.03% (inactive)
3 | Cc1ccc(S(=O)(=O)Nc2ccccc2CNc2c(C)n(C)n(-c3ccccc3)c2=O)cc1 | 12.4% (inactive)
4 | c1c2c(cc3sc(N4CCCCC4)nc13)OCCO2 | 98.9% (active)
5 | Cc1ccc(Cc2c(-c3ccc(C)cc3)nc3c4ccccc4ccn23)cc1 | 57.1% (active)
6 | O=C(NCCOc1ccccc1)c1ccccc1F | 30.7% (inactive)
7 | COc1cc(CC(=O)Nc2nc(-c3ccc(F)c(F)c3)cs2)cc(OC)c1OC | 60.3% (active)
8 | O=C(O)c1ccc(N/N=C/c2ccc3ncccc3c2)cc1 | 95.2% (active)
9 | CCS(=O)(=O)c1ccc2c(c1)N(S(=O)(=O)c1ccccc1)CC(C(=O)O)O2 (centres undefined) | -19.1% (inactive)
10 | O=S(=O)(Nc1ccc(OC(F)(F)F)cc1)c1cccc2nonc12 | -6.65% (inactive)
11 | Cc1ccc(-n2c(-c3ccc(Cl)cc3)n[nH]c2=S)cc1 | 104% (active)
12 | O=S1(=O)CC(N2CCN(Cc3ccccc3F)CC2)CN1Cc1cn(Cc2cccc(C(F)(F)F)c2)nn1 (centres undefined) | 10.4% (inactive)
13 | COc1ccc(C=C(C#N)C#N)c(CSc2ccccn2)c1 | 9.11% (inactive)
14 | Cc1ccsc1C(=O)OCC(=O)Nc1cccc(F)c1 | -31.6% (inactive)
15 | CN1OC[C@@H]2CN(S(=O)(=O)c3cccc4ccccc34)[C@H](c3ccc(N4CCCCC4)cc3)C[C@@H]21 | -7.73% (inactive)
16 | CCOC12CC(C)(C)CC(C)(CC3=C1C(=O)CC(C)(C)C3)C2 (centres undefined) | 76.6% (active)
17 | COCCCNC(=O)CNC(=O)c1nn(-c2ccc(OC)cc2)c(=O)c2ccccc12 | 23.9% (inactive)
18 | COc1ccc(N2C(=O)C(O)C2c2ccc(C)cc2)cc1 (centres undefined) | 6.39% (inactive)
19 | CCOC(=O)N1CCC(NC(=O)c2ccc3nc(N4CCOCC4)sc3c2)CC1 | 18.3% (inactive)
20 | Cc1ccc(C(=O)Nc2ccc3c(c2)OCCO3)cc1S(=O)(=O)N1CCOCC1 | -15.2% (inactive)
21 | COc1ccc(C2/C(=C(/O)c3ccccc3)C(=O)C(=O)N2c2ncccn2)cc1OC (centres undefined) | 5.36% (inactive)
22 | CCc1c(C)nc(SCC(=O)NC2CCCC2)[nH]c1=O | 15.7% (inactive)
23 | COc1ccc(C(=O)CSc2n[nH]c(N)n2)cc1 | -14.2% (inactive)

Row | SMILES | inhibition
24 | COc1ccc(Cl)cc1NC(=O)COC(=O)C(CC(C)C)N1C(=O)C2CC=CCC2C1=O (centres undefined) | -4.03% (inactive)
25 | O=C1C(Sc2cccc(F)c2)=C[C@@]2(O)CC[C@@H](O)[C@]1(Sc1cccc(F)c1)[C@H]2O | 31.5% (inactive)
26 | CC(C)C[C@@H](COCc1ccc(Cl)cc1)N1CCN(C(=O)c2ccc(Cl)cc2Cl)CCC1=O | -5.63% (inactive)
27 | Cc1cc(NS(=O)(=O)c2ccc(NC(=O)c3cccnc3)cc2)nc(C)n1 | 14.2% (inactive)
28 | CCN1CCC(O)(/C=C/c2ccc(C)cc2)C(C(=O)/C=C/c2ccc(C)cc2)C1 (centres undefined) | 88.3% (active)
29 | CCOC(=O)c1cccc(NC(=O)CN(c2ccc(C)cc2)S(=O)(=O)c2c(C)noc2C)c1 | 57.7% (active)
30 | Cc1ccc(S(=O)(=O)NCC(C)NS(C)(=O)=O)cc1 (centres undefined) | 4.2% (inactive)
31 | O=C1OC(Oc2ccc(Br)cc2)(c2ccccc2)c2ccccc21 (centres undefined) | 7.48% (inactive)
32 | Cc1cccc(NC(=O)CCN2CC(C)CC(C)C2)c1 (centres undefined) | -9.11% (inactive)
33 | CCC(C)NC(=O)c1ccccc1NC(=O)c1ccccc1N(C)S(C)(=O)=O (centres undefined) | -11.3% (inactive)
34 | CCn1c(SCC(=O)Nc2cc(C)c(Cl)cc2OC)nnc1-c1ccco1 | -18.4% (inactive)
35 | CCSc1nc(=S)n(CC)c(C)c1C(C)=O | -1.72% (inactive)
36 | NS(=O)(=O)c1ccc(CNC(=O)c2cccc(S(=O)(=O)N3CCc4ccccc43)c2)cc1 | 3.71% (inactive)
37 | CCN(C(=O)Nc1cccc2ccccc12)c1ccccc1 | 11.9% (inactive)
38 | Cc1ccc(S(=O)(=O)C(C#N)c2nc3ccccc3nc2N2CCCC2)cc1C (centres undefined) | 12.6% (inactive)
39 | COc1cccc(/C=N/Nc2cc(C)nc(-c3ccccc3O)n2)c1O | 59% (active)
40 | C=CCN1CCN(C(=O)CCCc2ccccc2)CC1 | 86.5% (active)
41 | O=C(CSc1ccc([N+](=O)[O-])cn1)Nc1ccc(N2CCOCC2)c(Cl)c1 | -16.6% (inactive)
42 | CCCCNC(=O)C[C@@H]1C[C@@]2(C(=O)OCC)CCC=C2N(Cc2cccc3ccccc23)C1=O | 14.7% (inactive)
43 | O=C(Nc1cccc(Cl)c1)Nc1ccccc1NS(=O)(=O)c1cccs1 | 10.4% (inactive)
44 | CCOc1cc(/C=N/NC(=O)c2ccncc2)cc(Br)c1O | -8.09% (inactive)
45 | C#CCNC(=O)C[C@@H]1C[C@@]2(C(=O)OCC)CCCC=C2N(Cc2ccco2)C1=O | -4.62% (inactive)
46 | CC(=O)Nc1cccc(C(=O)OCC(=O)NCc2cc(C)c(O)c(C)c2)c1 | -19.2% (inactive)

Row | SMILES | inhibition
47 | CSc1ncccc1C(=O)Nc1ccc(C)cn1 | 1.24% (inactive)
48 | O=C(NCCc1ccccn1)c1cc(C(=O)C2CCCCC2)c[nH]1 | 4.9% (inactive)
49 | COc1ccc(C2NC(=S)NC3=C2CCc2ccccc23)cc1OC (centres undefined) | 9.33% (inactive)
50 | CCCCNC(=O)CSc1nc2ccc(NC(=O)CSc3nnc(N)s3)cc2s1 | 23.8% (inactive)
51 | Cc1cc(Cl)ccc1-c1nc(NCCN(C)C)nc2ccsc12 | -11.1% (inactive)
52 | O=C(OCC(=O)N1CCN(C(=O)c2ccco2)CC1)c1cccc(O)c1 | -18.9% (inactive)
53 | CC1=CC=CC2=N/C(=N\S(=O)(=O)c3ccc(F)cc3F)c3ccccc3CN12 | -4.26% (inactive)
54 | CC(=O)c1ccc(S(=O)(=O)N2CCN(C(=O)/C=C/c3ccc4ccccc4n3)CC2)cc1 | 6.75% (inactive)
55 | COC(=O)[C@]12CCCCC=C1N(Cc1ccco1)C(=O)[C@H](CC(=O)NCC1CCCCC1)C2 | -2.8% (inactive)
56 | CC(C)NC(=O)c1ccccc1S(=O)c1ccccc1C#N (centres undefined) | 3.58% (inactive)
57 | Cc1ccccc1-c1csc(C(O)c2cccc(Cl)c2)n1 (centres undefined) | -4.88% (inactive)
58 | Cc1cc(N2C(=O)c3ccc(C(=O)NCc4ccccc4)cc3C2=O)no1 | -3.3% (inactive)
59 | CCC1NC(=O)c2cccnc2-n2c1nc1ccc(C)cc1c2=O (centres undefined) | -40.1% (inactive)
60 | COc1ccc(-c2csc(Nc3ccccn3)n2)cc1 | 68.4% (active)
61 | O=c1ccc2c(-c3ccccc3S(=O)(=O)O)c3ccc(O)c(O)c3oc-2c1O | 78% (active)
62 | CC(C)C[C@H]1CNC(=O)C(=O)N1C[C@@H]1CCCN1C[C@H](Cc1ccccc1)N1C[C@H](CC(C)C)N(CC2CCCCCC2)C(=O)C1=O | 5.6% (inactive)
63 | CC(C)Sc1ncnc2c1cnn2-c1ccccc1 | 15.4% (inactive)
64 | COc1cccc(NC(=O)Cn2c3ccc(F)cc3c3nc4n(c(=O)c32)CCS4)c1 | 7% (inactive)
65 | CCCCCCCCN1C(=O)[C@H](CC(=O)NCC23CC4CC(CC(C4)C2)C3)C[C@@]2(C(=O)OC)CCCCC=C12 | 8.39% (inactive)
66 | O=C1NC[C@H](Cc2ccc(O)cc2)N(C[C@@H]2CCCN2C[C@H](Cc2ccccc2)N2C[C@H](Cc3ccccc3)N(CC3CCCCC3)C(=O)C2=O)C1=O | -9.41% (inactive)
67 | O=C1c2ccccc2C(=O)N1CCC#Cc1ccc2cc(C3(O)CCCCC3)oc(=O)c2c1 | 71.2% (active)
68 | O=C(c1ccccc1)N1CCN(c2cc(-c3ccccc3)nc3cc(-c4cccc(Cl)c4)nn23)CC1 | 50.7% (active)
69 | Cc1ccc(-c2cn3cc(C)ccc3n2)cc1 | 105% (active)

Row | SMILES | inhibition
70 | CCOc1c(Nc2cccc(Cl)c2)c(=O)c1=O | 6.24% (inactive)
71 | O=C(Nc1sc2c(c1-c1nc3ccccc3[nH]1)CCCC2)C1CC1 | -8.49% (inactive)
72 | CCCNC(=O)c1c(Cl)cnn1-c1ccc(C)cc1 | -19.4% (inactive)
73 | CCCCn1nnnc1C(c1cc2ccccc2o1)N(C)Cc1ccc(Cl)c(Cl)c1 (centres undefined) | -0.38% (inactive)
74 | COc1cccc(N2CCN(C(=O)Nc3ccc4c(c3)NC(=O)CO4)CC2)c1 | 8.92% (inactive)
75 | CCCc1cc(C(=O)Nc2ccc(C(=O)OC)cc2)cs1 | -11.7% (inactive)
76 | COc1ccc2c(c1)CCC/C2=N\OC(=O)c1ccccc1F | 36.7% (inactive)
77 | CN(C)S(=O)(=O)c1ccc(N2CCCC2)c(C(=O)NCc2ccccc2)c1 | 63.4% (active)
78 | O=S(=O)(Nc1ccccc1N1CCOCC1)c1ccc(Cl)s1 | 4.55% (inactive)
79 | CC1(C(=O)NCc2cccc3ccccc23)CCN1Cc1ccc(-c2ccccc2)o1 (centres undefined) | 7.77% (inactive)
80 | CN(C(=O)c1ccccn1)c1nnc(-c2ccccn2)s1 | -1.91% (inactive)
81 | C=CCOc1ccc(/C=C2\SC(=S)N(CCC(=O)O)C2=O)cc1 | 90% (active)
82 | Oc1c(CN2CCCC2)cc(COCc2ccccc2)c2cccnc12 | 9.88% (inactive)
83 | Cc1ccc(S(=O)(=O)N(C)c2ccc(OCC(=O)OCC(=O)N(CC#N)c3ccccc3)cc2)cc1 | -12% (inactive)
84 | Cc1ccc(F)c(S(=O)(=O)NC(=O)C2(C)CCN2C(=O)c2ccco2)c1 (centres undefined) | 4.06% (inactive)
85 | CCOC(=O)[C@H]1Nc2ccc(Cl)cc2[C@@H]2[C@H]1C1CC(c3ccccc31)N2C(=O)OCc1ccccc1 (some centres undefined) | -23.5% (inactive)
86 | COc1ccc(-c2c(C)nn3c(N4CCC(C(=O)N5CCCCC5)CC4)cc(C)nc23)cc1OC | -3.08% (inactive)
87 | CCc1nc2cccnc2n1-c1ccc(C(=O)O)cc1 | 2.68% (inactive)
88 | O=S(=O)(c1ccccc1)N1CN(Cc2ccc(F)cc2)c2nc3ccccc3nc21 | 11% (inactive)
89 | CC1(NC(=O)CCS(=O)(=O)c2ccc(Cl)cc2)CCS(=O)(=O)C1 (centres undefined) | 17.8% (inactive)
